What all share (assay): PBM binding z-score (relative to random genomic background probes); higher = stronger binding; sequences stand for … in GC…GCGATTGACAGCGTAGAATGAAGG
Assay [1] has as its system FXR:RXRa (NR concentration 270 nM, RXRa partner concentration 90 nM). The method in brief:
(§1)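 Custom Agilent 4×180K protein-binding microarrays carried double-stranded probes, each with a 34-nt variable region. These regions held direct-repeat seeds, single-nucleotide variants, half-site ablations and random human genomic background sequences. Ligand-free nuclear receptor dimers were incubated on the arrays for 1 h, antibodies against each partner (one per run) detected binding, and scanned fluorescence was regression-normalized. Binding z-scores take the random background probes as reference.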

In assay [2] the test system is LXRa:RXRa (NR concentration 270 nM, RXRa partner concentration 90 nM). The method in brief: as §1
Assay [3] has as its system LXRa homodimer (NR concentration 270 nM). The method in brief: as §1
In assay [4] the test system is LXRb:RXRa (NR concentration 270 nM, RXRa partner concentration 90 nM). The gist of the method: as §1
The test system of assay [5] is LXRb homodimer (NR concentration 270 nM). The gist of the method:
as §1

Assay [6] relates to PPARa:RXRa (NR concentration 270 nM, RXRa partner concentration 90 nM). The gist of the method: as §1
Assay [7] has as its system PPARg:RXRa (NR concentration 180 nM, RXRa partner concentration 90 nM). The gist of the method: as §1
The test system of assay [8] is PPARg:RXRa 270nM:90nM, anti-RXR (NR concentration 270 nM, RXRa partner concentration 90 nM). The method in brief:
as §1

The test system of assay [9] is PPARg:RXRa 30nM:10nM, anti-RXR (NR concentration 30 nM, RXRa partner concentration 10 nM). The gist of the method:
as §1

Assay [10] relates to PPARg:RXRa 90nM:30nM, anti-RXR (NR concentration 90 nM, RXRa partner concentration 30 nM). The gist of the method:
as §1

The subject of assay [11] is PPARg:RXRa DBDmut IVT, anti-RXR (DBD mutation: RXRa K156A/R161A, NR concentration 270 nM, RXRa partner concentration 90 nM). The gist of the method:
as §1

Assay [12] concerns PPARg:RXRa IVT, anti-PPARg (NR concentration 270 nM, RXRa partner concentration 90 nM). The gist of the method:
as §1

The subject of assay [13] is PPARg DBDmut:RXRa IVT, anti-PPARg (DBD mutation: PPARg1 K132A/R137A, NR concentration 270 nM, RXRa partner concentration 90 nM). The gist of the method: as §1
For assay [14], the system named is PPARg DBDmut IVT, anti-PPARg (DBD mutation: PPARg1 K132A/R137A, NR concentration 270 nM). The method in brief:
as §1

Assay [15] deals with PPARg homodimer (NR concentration 180 nM). The method in brief: as §1
The test system of assay [16] is PXR:RXRa (NR concentration 270 nM, RXRa partner concentration 90 nM). The gist of the method: as §1
Assay [17] has as its system PXR homodimer (NR concentration 270 nM). The method in brief: as §1
Assay [18] has as its system RARa:RXR (NR concentration 270 nM, RXRa partner concentration 90 nM). The method in brief:
as §1

Assay [19] deals with RARa homodimer (NR concentration 270 nM). The gist of the method: as §1
The test system of assay [20] is RARb:RXRa (NR concentration 270 nM, RXRa partner concentration 90 nM). The gist of the method:
as §1

These results are taken from the supplement of paper PMC6555819.

In the case of CACCCTAGGTCAGGGCCAGTATAGGAGGAACGTT, the PBM binding z-score in assay [1] is 1.9; in assay [2], 2.6; in [3], 0.74; in assay [4], 1.2; in assay [5], -0.00593; in [6], 2.24. The PBM binding z-score was 1.36 in [7]; 1.08 in assay [8]; -0.0218 in assay [9]; 0.354 in [10]; 0.709 in assay [11]; 1.64 in assay [12]. For the same sequence, the PBM binding z-score was -0.28 in [13]; -0.553 in assay [14]; 1.71 in assay [15]; 0.664 in [16]; 0.00908 in assay [17]; 1.49 in [18]. The PBM binding z-score in [19] was -0.0281; in [20] it was 3.38.

Take TCTATTAGTTGATTAGGGCAACCAAAACAGCGGA: the PBM binding z-score in assay [1] came to 0.762; in assay [2], 0.673; in assay [3], 0.188; in [4] it was 0.699; in assay [5] it was 0.773; in assay [6] it was 1.06. Also, the PBM binding z-score in [7] turned out to be 0.435; in [8] it was 2.01; in assay [9], 3.9; in assay [10], 2.83; in [11], 2; in assay [12] it was 1.72. Besides, the PBM binding z-score worked out at 1.55 in [13]; 1.68 in assay [14]; 0.9 in [15]; 0.429 in assay [16]; 0.323 in assay [17]; 0.556 in [18]. For the same sequence, the values for the PBM binding z-score in assay [19] and in assay [20] were 1.11 and 0.905, respectively.

With GCTAGCAGGCCTTTTGGGTCACTCAATGACGGGC, the PBM binding z-score in assay [1] was 0.126; in [2], -0.171; in [3], -0.408; in [4], 0.187; in [5] it was -1.11; in assay [6] it was 0.992. In addition, the PBM binding z-score in assay [7] was 0.209; in [8] it was 0.00506; in [9] it was -0.68; in [10], -0.138; in assay [11] it was 0.302; in [12], 0.843. Also, the PBM binding z-score in [13] was -1.25; in assay [14] it was -1.51; in assay [15] it was -0.592; in [16], 0.137; in assay [17], -0.69; in assay [18] it was 0.937. Also, the PBM binding z-score was -0.611 in assay [19] and 1.06 in assay [20].

Consider CCTGCTAGGTTAATGGTCAGCTAAAGCAGCTCGC, for which the PBM binding z-score in assay [1] is -0.16; in assay [2] it was 0.22; in assay [3], -0.415; in [4] it was 0.0198; in [5], -0.231; in assay [6] it was 0.798. For the same sequence, the PBM binding z-score came to 1.47 in assay [7]; 3.16 in assay [8]; 0.835 in [9]; 2.53 in assay [10]; 2.01 in assay [11]; 1.36 in assay [12]. The PBM binding z-score in [13] is -0.242; in assay [14] it was -0.61; in assay [15] it was 0.222; in [16] it was -0.336; in assay [17], -0.337; in assay [18], 0.0339. The PBM binding z-score in assay [19] was -0.547; in [20] it was 1.26.

Turning to CGAACCAGGGCATGAGTTGATAGCAAATGCCGAT, the PBM binding z-score is -0.0641 in assay [1]; -0.00251 in assay [2]; -0.295 in assay [3]; -0.304 in assay [4]; -1.08 in assay [5]; 0.552 in assay [6]. Further, the PBM binding z-score in assay [7] was 1.15; in assay [8], 1.2; in [9], -0.166; in assay [10], 0.593; in assay [11], 2.9; in assay [12] it was 2.29. Also, the PBM binding z-score in [13] was -0.69; in assay [14], 0.106; in assay [15], 0.228; in assay [16] it was -0.0525; in [17], -0.0221; in assay [18], -0.0885. Moreover, the figures for the PBM binding z-score in assay [19] and in [20] were -0.263 and 1.02, respectively.

As for AGAATGAGGTAATTAAGATCAGGGAATTGCGGTC, the PBM binding z-score in [1] is 0.0653; in assay [2], 0.204; in assay [3], -0.0232; in assay [4] it was -0.116; in assay [5], -0.24; in assay [6], 0.241. For the same sequence, the PBM binding z-score is 0.544 in assay [7]; 0.141 in assay [8]; -0.00971 in assay [9]; -0.0571 in assay [10]; 2.2 in assay [11]; 1.37 in assay [12]. The PBM binding z-score in assay [13] was 0.265; in assay [14], -0.0371; in assay [15], -0.649; in assay [16], -0.0568; in assay [17], 0.153; in [18], 0.224. Moreover, the PBM binding z-score in [19] was -0.15; in assay [20], 0.0669.
